Measurements: PubChem BioAssay (NCI)
About 83,000 compounds went through this panel and 20% of them were active in at least one assay; those are over-represented in the sample as a whole.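 Percent growth is the endpoint: 0 to 100 indicates growth inhibition (40 means 60% inhibition), 0 means no net growth, and negative values indicate cell death.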 Active and inactive are the calls of the source. The calls were made as follows: active = growth percent below 10; inactive = the rest.

Tests used:
Test in all cases: NCI-60 one-dose screen, 48 h (100 = growth as untreated, 0 = no growth, -100 = all killed)
Settings in all cases: 10 µM unless noted
[1] = tested on: SK-MEL-2 melanoma
[2] = tested on: EKVX NSCLC
[3] = tested on: SN12C renal
[4] = tested on: UO-31 renal
[5] = tested on: TK-10 renal
[6] = tested on: ACHN renal
[7] = tested on: CAKI-1 renal
[8] = tested on: A498 renal
[9] = tested on: CCRF-CEM leukemia
[10] = tested on: MOLT-4 leukemia
[11] = tested on: RPMI-8226 leukemia
[12] = tested on: OVCAR-8 ovarian
[13] = tested on: OVCAR-5 ovarian
[14] = tested on: OVCAR-4 ovarian
[15] = tested on: SK-OV-3 ovarian
[16] = tested on: IGROV1 ovarian
[17] = tested on: OVCAR-3 ovarian
[18] = tested on: HS 578T breast
[19] = tested on: NCI/ADR-RES ovarian
[20] = tested on: SR leukemia

Measured: growth

c1ccc2sc(SSN3CC4CCC(CC4)C3)nc2c1
inactive: [1] 124% | [2] 106% | [3] 104% | [4] 55.1% | [5] 121% | [6] 98.3% | [7] 104% | [8] 142% | [9] 111% | [10] 56.3% | [11] 111% | [12] 106% | [13] 112% | [14] 102% | [15] 108% | [16] 14.6% | [17] 150% | [18] 92.7% | [19] 108%

S=c1[nH]c2cc(Cl)ccc2s1
inactive: [1] 100% | [2] 102% | [3] 96.6% | [4] 66% | [5] 97.6% | [6] 95.2% | [7] 92.3% | [8] 132% | [10] 108% | [20] 106% | [12] 103% | [13] 98.6% | [14] 106% | [15] 102% | [16] 105% | [17] 102% | [19] 105%
active: [9] -43.5%

COc1ccc(/C=C2/C(=O)ON=C2C)cc1
inactive: [1] 96% | [2] 109% | [3] 95.6% | [4] 99% | [5] 96.5% | [6] 118% | [7] 102% | [8] 100% | [9] 105% | [10] 107% | [20] 115% | [11] 99.1% | [12] 105% | [14] 115% | [15] 100% | [16] 115% | [17] 111% | [18] 102% | [19] 115%

NNc1cccc([N+](=O)[O-])c1
inactive: [1] 98% | [2] 79.9% | [3] 102% | [4] 83.1% | [5] 98% | [6] 88.7% | [7] 56% | [8] 83% | [9] 38.1% | [10] 25.3% | [20] 35% | [11] 90.9% | [12] 78% | [13] 94.8% | [14] 107% | [16] 83% | [17] 100% | [18] 106% | [19] 76.3%

Nc1nc(-c2ccccc2)nc(N)c1N=O
inactive: [1] 88% | [2] 89.1% | [3] 74% | [4] 45.8% | [5] 51.6% | [6] 58.9% | [7] 32.4% | [8] 112% | [9] 34.8% | [10] 58.1% | [20] 27.4% | [11] 41% | [12] 54.3% | [13] 96.9% | [14] 83.9% | [16] 68.6% | [17] 27.7% | [18] 65% | [19] 78.5%

Oc1cc(Cl)ccc1Cc1ccc(Cl)cc1O
inactive: [1] 66.1% | [2] 51.2% | [3] 36.2% | [4] 46.4% | [5] 95.6% | [6] 49.4% | [7] 92.9% | [8] 126% | [9] 45.7% | [10] 43.5% | [20] 59.1% | [11] 18.7% | [12] 64.6% | [14] 30.1% | [15] 90.8% | [16] 82.5% | [17] 40.2%

N#CCc1cccc2ccccc12
inactive: [1] 95.1% | [2] 101% | [3] 110% | [4] 92% | [5] 98.3% | [6] 103% | [7] 103% | [8] 109% | [9] 91.9% | [10] 92% | [20] 100% | [11] 103% | [12] 105% | [13] 110% | [15] 113% | [18] 122% | [19] 115%

COc1ccc(NC(=O)/C(=C/N2C(=O)/C(=C/c3ccc(OC)c(OC)c3)NC2=S)C(C)=O)cc1
inactive: [1] 87.1% | [2] 93.5% | [3] 80.8% | [4] 54.6% | [5] 110% | [6] 79.6% | [7] 92.3% | [8] 87.6% | [9] 80.3% | [11] 76.6% | [12] 80.8% | [13] 99.3% | [14] 85.1% | [15] 55.9% | [16] 74.7% | [17] 79% | [18] 40.7% | [19] 77.6%

NNc1ccc(Cl)cc1Cl
inactive: [1] 92.4% | [2] 81.1% | [3] 78.3% | [4] 29.2% | [5] 94.3% | [6] 54.7% | [7] 58.8% | [8] 97.2% | [9] 27.7% | [10] 52.7% | [20] 57.3% | [12] 52.7% | [13] 88.8% | [14] 89.2% | [15] 69.7% | [17] 87.4% | [18] 84.1% | [19] 53.5%

Nc1nc(N)c2cc(Sc3cccc(C(F)(F)F)c3)ccc2n1
inactive: [1] 68.5% | [2] 23.7% | [3] 26.5% | [4] 21.3% | [5] 43.5% | [6] 26.6% | [8] 54% | [9] 33.2% | [10] 14.3% | [12] 31% | [13] 45.1% | [15] 63.9% | [16] 21.9% | [17] 25.4% | [18] 40.4% | [19] 17.7%
active: [7] 9.5% | [20] -27.1% | [11] 5.83%

CN(C)c1ccc2cc3c(cc2c1)Oc1ccccc1N3.[Cl][Zn][Cl]
active: [4] 5.78%
inactive: [1] 89.5% | [2] 89.9% | [3] 89.3% | [5] 77.4% | [6] 70.9% | [7] 54.2% | [8] 115% | [9] 31.4% | [10] 24.7% | [20] 12.5% | [11] 48.9% | [12] 70.2% | [14] 64% | [15] 106% | [16] 78.5% | [18] 106% | [19] 86.2%

COc1ccc(C(OCC2OC(n3ccc(NC(=O)c4ccccc4)nc3=O)C(O)C2O)(c2ccccc2)c2ccccc2)cc1 (stereo not given)
active: [3] -38.2% | [10] 3.18% | [11] 3.08%
inactive: [1] 90.1% | [2] 38.4% | [4] 22.7% | [5] 81.5% | [6] 47.3% | [7] 55% | [8] 52.8% | [9] 47.1% | [20] 12.4% | [12] 29% | [14] 25.9% | [15] 75.1% | [16] 33.7% | [17] 45.6% | [18] 61.7% | [19] 38.1%

Cc1oc2c(C)c3oc(=O)cc(C)c3cc2c1CCl
active: [20] -10%
inactive: [1] 109% | [2] 68.4% | [3] 67.8% | [4] 47.6% | [5] 86.1% | [6] 78.3% | [7] 51.8% | [8] 61.8% | [9] 47.6% | [10] 63.6% | [11] 54.4% | [12] 87.1% | [13] 77.3% | [15] 89.1% | [16] 94.3% | [17] 61.6% | [18] 77.6% | [19] 83.7%

Cc1nc([N+](=O)[O-])c(Sc2nncc(-c3ccccc3)n2)n1C
inactive: [1] 95.4% | [2] 79.7% | [3] 86.8% | [4] 60.3% | [5] 74.4% | [6] 62.6% | [8] 107% | [9] 45.1% | [10] 65.7% | [11] 62.5% | [12] 89.4% | [13] 79.7% | [14] 83.7% | [15] 109% | [16] 89.7% | [17] 78.5% | [18] 99.1% | [19] 81.3%
active: [7] -3.06%

O=C(/C=C/c1ccccc1)c1ccccc1O
inactive: [1] 98.6% | [2] 89.2% | [3] 92.1% | [4] 64.6% | [5] 94.3% | [6] 87% | [7] 75.2% | [8] 98.3% | [9] 55.1% | [10] 70.2% | [11] 26.6% | [12] 87.7% | [13] 91.1% | [14] 87.6% | [15] 107% | [16] 76.5% | [17] 89% | [18] 94.7% | [19] 93.8%

Cc1ccc(NC2=CC(=O)C(=O)c3ccccc32)cc1
active: [1] 4.01% | [3] -39.2% | [4] -18.4% | [13] -25.4% | [14] -0.0623%
inactive: [2] 73% | [5] 42.4% | [6] 21.9% | [7] 35.5% | [8] 63.2% | [9] 27% | [10] 28.7% | [20] 25.9% | [12] 25% | [15] 79.9% | [17] 13.7% | [18] 16.3% | [19] 19.3%

C/C(=N\NC(=S)N1CC2CCC(CC2)C1)c1ccccn1
active: [2] -6.66% | [3] 4.27% | [4] -8.11% | [7] 0.118% | [8] -12.4% | [9] 3.63% | [10] 3.87% | [20] -10.1% | [11] -6.26% | [14] -41.2% | [16] 5.07% | [17] -17.7%
inactive: [1] 13.7% | [6] 15.1% | [12] 18.2% | [13] 24.5% | [15] 18.9% | [18] 16.3% | [19] 12.6%

CCOC(=O)c1[nH]c(C#N)c(C(=O)OCC)c1C
inactive: [1] 104% | [2] 93.3% | [3] 92.5% | [4] 90.2% | [5] 104% | [6] 101% | [7] 94.7% | [8] 96.7% | [9] 97.3% | [12] 94.8% | [13] 102% | [14] 97.7% | [15] 117% | [16] 101% | [18] 124% | [19] 106%
